Source: PubChem BioAssay AID504408 (Broad Institute, 2011)
Among all 300,000 compounds or so, about 5,200 (1.7%) were called active. The list comes from a sample in which actives are over-represented; it also holds similar structures and randomly drawn compounds. A number with no mark means an inactive call.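 How the source made its calls: active means mean replicate activation of at least 50% with a set share of replicates each reaching 50%; inconclusive means only one of those two conditions met; inactive means mean below 50% and too few replicates reaching it.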

Experiment: HSF-1 activators, primary screen, NIH3T3-HGL cells, MG132 stress, luminescence, single point (AID 504408);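 further: 0% = median of the neutral control wells and 100% = twice that signal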
Details: NIH3T3-HGL HSF-1 luciferase reporter, MG132, 8 h; at 9 µM; hits give high values; 100% = twice DMSO control signal

**Q.** Which activation does the source give for `Cc1cc([N+](=O)[O-])ccc1NC(=O)C1CCCO1` (stereo not given) here?
**A.** The activation was 0.502%.

**Q.** With `C=CCN1C(=O)C(Cc2ccc(OCC)cc2)SC1=Nc1ccc(C(=O)O)cc1` (stereo not given) as the compound, how does the activation read?
**A.** Its activation is 58.5% (active).

**Q.** For `COc1ccc(C(=O)Nc2ccccc2C(=O)NCc2ccco2)cc1`, which activation is on record?
**A.** Its activation is 10.2%.

**Q.** With `COC(=O)c1c(C)oc2ccc(N(C(=O)Oc3ccccc3)S(=O)(=O)c3ccccc3)cc12` as the compound, how does the activation read?
**A.** The activation was 74.4% (active).

**Q.** With `Nc1c(-c2ccccc2)nnn1Cc1ccccc1` as the compound, how does the activation read?
**A.** The activation was 17.5%.

**Q.** Which activation does the source give for `CSc1ccc(/C=C2\NC(=O)NC2=O)cc1` here?
**A.** The activation was 20.8%.

**Q.** For `Cn1nc(C(F)(F)F)cc1-c1ccc(/C=C(\C#N)C(=O)c2cccc(C(F)(F)F)c2)s1`, which activation is on record?
**A.** The activation was 65.6% (active).

**Q.** For `CCCCn1c(N)c(N(CC(C)C)C(=O)CSc2ccc([N+](=O)[O-])cc2)c(=O)[nH]c1=O`, which activation is on record?
**A.** Its activation is -6.98%.

**Q.** Which activation does the source give for `COc1ccc(C2CC(c3ccc([N+](=O)[O-])cc3)=NN2C(C)=O)cc1` (stereo not given) here?
**A.** Its activation is 22%.

**Q.** With `Cn1cc([N+](=O)[O-])c(C(=O)Nc2cnn(Cc3ccc(F)cc3)c2)n1` as the compound, how does the activation read?
**A.** Its activation is 65.1% (active).

**Q.** For `CSCCC(NC(=O)c1ccco1)C(=O)Nc1cc(C)ccn1` (stereo not given), which activation is on record?
**A.** Its activation is 4.08%.

**Q.** With `O=C(O)c1cccc(S(=O)(=O)Nc2ccc(O)cc2Sc2nc3ccccc3s2)c1` as the compound, how does the activation read?
**A.** The activation was 1.08%.

**Q.** With `Cc1onc(-c2ccccc2Cl)c1C(=O)N(Cc1ccc(N(C)C)cc1)C(C)C` as the compound, how does the activation read?
**A.** The activation was 8.27%.

**Q.** For `COc1ccccc1C(=O)NC(=O)COC(=O)C1CC1`, which activation is on record?
**A.** The activation was 16%.

**Q.** Which activation does the source give for `NC1=NC(c2ccc([N+](=O)[O-])cc2)N(c2ccc(F)cc2)C(N)=N1` (stereo not given) here?
**A.** The activation was -0.817%.

**Q.** With `CCCC(=O)Nc1nc2ccc(NC(=O)c3c(F)c(F)c(OC)c(F)c3F)cc2s1` as the compound, how does the activation read?
**A.** Its activation is -10.9%.

**Q.** Which activation does the source give for `Cc1cc(NC(=O)C(C)SCC(=O)Nc2ccccc2N2CCCCC2)no1` (stereo not given) here?
**A.** Its activation is 10.3%.

**Q.** With `COc1ccc(C2=NOC(Cn3nc(C(=O)NCc4ccc5c(c4)OCO5)cc3-c3ccccc3)C2)cc1` (stereo not given) as the compound, how does the activation read?
**A.** Its activation is 7.07%.

**Q.** For `NC(=O)c1ccccc1N=Cc1ccc2ccccc2c1`, which activation is on record?
**A.** The activation was 75.3% (active).

**Q.** With `Cc1cc(=O)oc2c(C)c(OCC(=O)NCCc3ccc(S(N)(=O)=O)cc3)ccc12` as the compound, how does the activation read?
**A.** Its activation is -4.95%.

**Q.** For `O=C(CSc1nnc(-c2ccccc2O)o1)NC1CCCCC1`, which activation is on record?
**A.** The activation was -7.41%.

**Q.** For `COc1ccc(/C=C/C(=O)c2ccc(NS(=O)(=O)c3ccc(C)cc3)cc2)cc1O`, which activation is on record?
**A.** The activation was 200% (active).

**Q.** With `O=C(Nc1ccccc1)c1nnsc1S(=O)(=O)c1ccc(Cl)cc1` as the compound, how does the activation read?
**A.** The activation was 79.4% (active).

**Q.** With `CC(C)c1cc(CN2CCOCC2)cc(C(C)C)c1O` as the compound, how does the activation read?
**A.** Its activation is 4.46%.

**Q.** With `CCn1c(COc2ccc(OC)cc2)nnc1SCC(=O)Nc1cc(OC)ccc1OC` as the compound, how does the activation read?
**A.** The activation was 19.9%.

**Q.** For `COCCCNC(=O)/C=C/c1ccc(OCc2c(F)cccc2Cl)cc1`, which activation is on record?
**A.** Its activation is 0.816%.

**Q.** For `Cc1cc(C)cc(OCC(=O)O/N=C(\N)Cc2ccc([N+](=O)[O-])cc2)c1`, which activation is on record?
**A.** Its activation is 59.9% (active).

**Q.** Which activation does the source give for `Cc1cccc(NC(=S)Nc2ccc(Br)cc2)c1` here?
**A.** Its activation is 46.2%.

**Q.** Which activation does the source give for `COc1ccc(CNC(=O)CNC(=O)c2sc3ccccc3c2Cl)cc1OC` here?
**A.** The activation was 5.99%.

**Q.** Which activation does the source give for `COc1cccc(CC(=O)Nc2nc(-c3ccc(OC)c(OC)c3)cs2)c1` here?
**A.** The activation was 3.91%.

**Q.** For `CCCc1cc(C(=O)Nc2ccc(Cl)cn2)cs1`, which activation is on record?
**A.** The activation was 43.8%.

**Q.** With `CS(=O)(=O)N(CC(=O)N1CCc2ccccc2C1)c1ccc(Br)cc1` as the compound, how does the activation read?
**A.** The activation was -4.09%.

**Q.** For `Cc1cc(C)c2c(NC(=O)C3CC3)nn(C)c2n1`, which activation is on record?
**A.** Its activation is 56.3% (active).

**Q.** Which activation does the source give for `Nc1ccccc1/C=N\N=C/c1ccccc1N` here?
**A.** Its activation is 1.94%.

**Q.** For `O=C(NC1CCCCC1)c1cc(C2CC2)on1`, which activation is on record?
**A.** Its activation is 24.7%.

**Q.** For `S=C1NC(c2ccccc2)=NCN1c1ccc(Br)cc1`, which activation is on record?
**A.** The activation was 55% (active).

**Q.** Which activation does the source give for `COc1ccc(OCC(=O)Nc2nnc(-c3ccco3)s2)cc1` here?
**A.** The activation was 3.21%.

**Q.** With `COC(=O)CNC(c1ccccc1Cl)c1cc(Br)ccc1NC(=O)CCN1CCOCC1` (stereo not given) as the compound, how does the activation read?
**A.** Its activation is 57.8% (active).

**Q.** With `Cc1ccc(-n2c(C)cc(/C=N/Nc3ccc([N+](=O)[O-])cn3)c2C)c(C)c1` as the compound, how does the activation read?
**A.** The activation was 57.8% (active).

**Q.** For `COc1cccc(C(=O)NCCS(=O)(=O)NCC2CCCO2)c1` (stereo not given), which activation is on record?
**A.** Its activation is -6.64%.

**Q.** With `COc1cc2ccccc2cc1C(=O)Nc1nc(C)c(C(C)=O)s1` as the compound, how does the activation read?
**A.** The activation was 23.8%.

**Q.** With `Brc1ccc2nc(N3CCCC3)sc2c1` as the compound, how does the activation read?
**A.** Its activation is 68.3% (active).

**Q.** Which activation does the source give for `O=C(Nc1cccc2ncccc12)c1ccc(-c2ccc(Cl)cc2Cl)o1` here?
**A.** Its activation is 38.2%.

**Q.** With `COc1ccccc1C(=O)NC(=O)COC(=O)c1ccco1` as the compound, how does the activation read?
**A.** The activation was -0.902%.

**Q.** For `CCOc1ccc(N/C=C/C(=O)c2ccccc2)cc1`, which activation is on record?
**A.** The activation was 23.5%.

**Q.** For `COc1cccc(CNC(=O)C(=O)NCCC2CCCCN2S(=O)(=O)c2ccc(C)cc2)c1` (stereo not given), which activation is on record?
**A.** The activation was -8.41%.

**Q.** Which activation does the source give for `CCCCn1c(N)c(N(CC(C)C)C(=O)c2ccc(-n3c(C)ccc3C)cc2)c(=O)[nH]c1=O` here?
**A.** The activation was 4.3%.

**Q.** Which activation does the source give for `COc1ccccc1CCNC(=O)CN1C(=O)NC2(CCCC2)C1=O` here?
**A.** The activation was -21.2%.

**Q.** Which activation does the source give for `C#CCOc1ccccc1/C=C1/C(=O)ON=C1C` here?
**A.** Its activation is -2.14%.

**Q.** Which activation does the source give for `O=[N+]([O-])c1ncc(Br)cc1Nc1ccccc1` here?
**A.** The activation was -4.85%.

**Q.** With `Cc1noc(NS(=O)(=O)c2ccc(N/C=C/C(=O)c3ccccc3)cc2)c1C` as the compound, how does the activation read?
**A.** The activation was -20.4%.

**Q.** For `Brc1ccccc1C1N=C(c2ccccc2)NO1` (stereo not given), which activation is on record?
**A.** Its activation is 9.38%.

**Q.** For `C=CCOc1ccc(/C=C2/C(=O)ON=C2C)cc1OCC`, which activation is on record?
**A.** The activation was -6.38%.

**Q.** For `Cc1ccc2nc(SCC(=O)NC3CCCC3)[nH]c2c1`, which activation is on record?
**A.** The activation was 7.63%.

**Q.** With `Cc1ccc(C)c(OCCC(=O)Nc2cccc(S(=O)(=O)N3CCCC3)c2)c1` as the compound, how does the activation read?
**A.** The activation was -4.4%.

**Q.** For `O=S(=O)(Nc1ccc(O)c2ccccc12)c1ccc(OC(F)(F)F)cc1`, which activation is on record?
**A.** The activation was -68.7%.

**Q.** For `O=C(NCCN1CCOCC1)c1ccc2c(c1)N(Cc1ccc(Cl)cc1)CCS2`, which activation is on record?
**A.** Its activation is 16.5%.

**Q.** With `COCCN(C(=O)COC(=O)Cc1cccc(OC)c1)c1c(N)n(Cc2ccccc2)c(=O)[nH]c1=O` as the compound, how does the activation read?
**A.** Its activation is 2.54%.

**Q.** Which activation does the source give for `COc1cc(/C=N\Nc2ccc([N+](=O)[O-])cn2)ccc1OCC(=O)O` here?
**A.** Its activation is 0.194%.

**Q.** For `O=C1c2ccccc2NC(c2ccc(-c3cccc(Cl)c3)o2)N1O` (stereo not given), which activation is on record?
**A.** The activation was 76.4% (active).
